Screening data as filed in PubChem.
TRPML1 ag = activates the human TRPML1 channel | AID 624414 | hit rate 0.12% among 410,000 | Q9GZU1 | TRPML1-expressing cells, Ca2+ dye fluorescence, FDSS | activation, % (test concentration not listed); in the data active means activation above about 50%; inconclusive means mostly about 30% to 49%; further: 0% is about no effect
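TRPML1-DL cells, Tet-induced overnight (~16 h, 37 degrees C), loaded 45-90 min at room temperature with Ca8 no-wash calcium dye plus quencher. FDSS fluorescence: 10 s baseline, compound pin-transfer, 110 s agonist read, then EC80 54-4 (4uM final) and 110 s antagonist read.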
PTAP TSG101 blk = blocks PTAP/TSG101 interaction to inhibit HIV-1 budding; Q99816; Fluorescence polarization, FITC-PTAP peptide / Tsg101 binding; Potency, µM (titrated, usually from 115 µM), for inactives: top-dose activity change, negative = inhibition, actives largely listed as inhibitors; 340,000 tested, under 10 active; AID 493005; active means well fitted inhibition curve with a large enough effect in the main read-out, with a control signal flat, not every such curve was filed as active; inconclusive means small, poorly fitted or top-dose-only effect, or effect the other way, or a change in a side signal; inactive means no such curve, though single readings can be large or run the other way; further: potency means the concentration at half of the fitted maximal effect; % of control where 0% means no effect
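Compounds were pin-transferred onto Tsg101 binding domain (10 uM final) in HEPES pH 7.5 buffer, then FITC-PTAP peptide was added at 50 nM final. After 20 min at RT, polarization reported peptide displacement across a qHTS concentration series.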
hERG WT inh = inhibitors of human wildtype KCNH2 potassium channel. U2OS, BacMam KCNH2, thallium flux FluxOr; active compounds read low. activity change, % at 1.84 µM. Q12809. AID 720551. hit rate 0.37% among 340,000;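 active means maximum activity change below -70%; inconclusive means maximum activity change between -70% and -50%; inactive means maximum activity change above -50%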; further: on the % scale 0 is the no-effect control and ±100 the full control effect
Target sequence (Q12809 whole entry, looked up): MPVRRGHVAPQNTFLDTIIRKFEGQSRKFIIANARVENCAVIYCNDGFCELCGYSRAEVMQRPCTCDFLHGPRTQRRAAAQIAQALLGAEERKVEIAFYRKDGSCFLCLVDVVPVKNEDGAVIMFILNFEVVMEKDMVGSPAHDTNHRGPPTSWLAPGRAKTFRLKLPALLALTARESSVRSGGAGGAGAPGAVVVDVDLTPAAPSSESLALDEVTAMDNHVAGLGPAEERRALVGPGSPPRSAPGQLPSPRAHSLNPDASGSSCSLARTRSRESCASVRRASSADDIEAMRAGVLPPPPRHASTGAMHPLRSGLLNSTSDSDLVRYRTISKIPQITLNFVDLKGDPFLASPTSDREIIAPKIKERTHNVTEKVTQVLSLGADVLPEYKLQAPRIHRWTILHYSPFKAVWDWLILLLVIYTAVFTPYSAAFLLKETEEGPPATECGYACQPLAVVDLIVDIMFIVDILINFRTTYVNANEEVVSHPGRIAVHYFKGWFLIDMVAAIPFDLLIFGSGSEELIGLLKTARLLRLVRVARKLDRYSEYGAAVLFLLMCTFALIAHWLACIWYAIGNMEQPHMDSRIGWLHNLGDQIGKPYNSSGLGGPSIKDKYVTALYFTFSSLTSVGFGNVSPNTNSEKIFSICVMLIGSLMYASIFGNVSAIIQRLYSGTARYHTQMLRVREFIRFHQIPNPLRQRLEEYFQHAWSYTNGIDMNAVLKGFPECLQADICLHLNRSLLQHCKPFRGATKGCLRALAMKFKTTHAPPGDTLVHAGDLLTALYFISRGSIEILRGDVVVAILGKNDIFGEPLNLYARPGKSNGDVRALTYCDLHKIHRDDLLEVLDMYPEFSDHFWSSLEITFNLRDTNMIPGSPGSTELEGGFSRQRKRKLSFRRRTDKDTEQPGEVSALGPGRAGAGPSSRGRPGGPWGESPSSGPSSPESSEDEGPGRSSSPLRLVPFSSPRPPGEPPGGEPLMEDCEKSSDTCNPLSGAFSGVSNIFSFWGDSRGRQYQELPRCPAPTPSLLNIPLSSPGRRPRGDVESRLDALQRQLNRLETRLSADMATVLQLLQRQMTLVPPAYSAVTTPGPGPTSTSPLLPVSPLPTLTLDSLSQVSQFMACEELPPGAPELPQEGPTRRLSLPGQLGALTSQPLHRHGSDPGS
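U2OS cells were transduced with wild-type KCNH2 virus (2.03 x 10^8 / mL) for 4 h at room temperature, then cultured overnight at 37 C. Thallium flux was read with FluxOr dye. Rate constants were normalized to DMSO controls.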
KCNH2 3.1 inh = inhibitors of human KCNH2 3.1 potassium channel isoform; activity change, % (tested at about 1.8 µM); hit rate 0.95% among 340,000; AID 720553; U2OS KCNH2 3.1, thallium flux FluxOr; active compounds read low;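 active means maximum activity change below -70%; inconclusive means maximum activity change from -70% to -50%; inactive means maximum activity change above -50%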;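 further: thallium influx rate constant from kinetic fluorescence after stimulation buffer; on the % scale 0 is the no-effect control and ±100 the full control effect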
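Thallium flux via FluxOr fluorescence (Red40 quencher, 45 min loading) in U2OS cells virally expressing the KCNH2 3.1 isoform (1.77 x 10^8 /mL virus, overnight at 37 C). Rate constants from 2-min kinetic reads post-stimulation, normalised to positive and negative controls.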
Glioma ERSR ind = induces the endoplasmic reticulum stress response in human glioma cells; hit rate 0.02% among 420,000; Potency, µM, for the others: at the highest dose activation, hits mostly activators; U87-MG GRP78 promoter luciferase reporter, 16 h; active means well fitted activation curve with a large enough effect; inconclusive means small, poorly fitted or top-dose-only effect; inactive means no such curve, though single readings can be large or run the other way; further: potency means the concentration at half of the fitted maximal effect; series mostly up to about 76 µM; % of control where 0% means no effect; nearly all actives have a fitted effect of over 35% in size
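Stably transfected U87-MG human glioma cells carrying a GRP78-based luminescent sensor were seeded at 1000 cells/well, pin-dosed with compounds and incubated 16 h. Luciferase reagent was then added, and end-point luminescence was read after 10 min at room temperature.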
TRPML1 inh = human mucolipin-1 channel inhibition. TRPML1-inducible cells, Ca2+ dye fluorescence, FDSS; active compounds read low; inhibition of EC80 agonist-evoked calcium signal. activity change, negative = inhibition, % (concentration not given with the values). hit rate 0.02% among 390,000. Q9GZU1. AID 624415; in the data active means activity change below about -50%; inconclusive means between about -30% and that limit;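 further: stimulus is agonist 54-4 at its EC80 concentration; on the % scale 0 is the no-effect control and ±100 the full control effect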
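Calcium fluorescence in TRPML1-DL cells induced overnight with Tet: a 110 s read after compound pin addition, then a 110 s antagonist read after challenge with 54-4 at 4 uM final (EC80).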
The depositor's hits bear a star. A selection: hits, their analogues and other compounds. The true share with any hit is near 1%.

What do the screens show for `CCCCCc1cc(=O)oc2c(C(CCN3CCCCC3)c3ccc4c(c3)OCO4)c(OC)cc(OC)c12` (stereo not drawn)?
TRPML1 ag: 1.2; PTAP TSG101 blk: -19.8%; hERG WT inh: -79.7*; KCNH2 3.1 inh: -42.5; Glioma ERSR ind: -12.0%; TRPML1 inh: -11.1

What do the screens show for `CCCN(CC1CC1)C(=O)CCc1nnc(CCc2c[nH]c3ccccc23)o1`?
TRPML1 ag: 2.2; PTAP TSG101 blk: -5.3%; hERG WT inh: 5.2; KCNH2 3.1 inh: -98.5*; Glioma ERSR ind: 14.4%; TRPML1 inh: -10.3

How did COc1cccc(CN2CCC3(CC2)c2ccccc2[C@@H](NC(=O)c2ccccc2)[C@@H]3O)c1O do in these assays?
Glioma ERSR ind: -4.0%

Results for COc1cccc(OCC(O)CN2CCN(C(c3ccccc3)c3ccccc3)CC2)c1 (stereo not drawn) ?
TRPML1 ag: 1.1; PTAP TSG101 blk: -3.6%; hERG WT inh: -19.2; KCNH2 3.1 inh: -40.9; Glioma ERSR ind: -4.0%; TRPML1 inh: -13.6

How did CO[C@H]1[C@H](NC(=O)c2ccsc2)c2ccccc2C12CCN(Cc1cc(Cl)ccc1O)CC2 do in these assays?
Glioma ERSR ind: 0.1%

What do the screens show for `CCCN1CCN(CCCNC(=O)C2CCCN(c3nc4ccc(OCC)cc4s3)C2)CC1` (stereo not drawn)?
TRPML1 ag: 2.7; PTAP TSG101 blk: -4.4%; hERG WT inh: 3.3; KCNH2 3.1 inh: -2.8; Glioma ERSR ind: -4.1%; TRPML1 inh: 29.6

What do the screens show for `Cc1ccc2nc(-c3cccnc3)oc2c1`?
TRPML1 ag: 0.1; PTAP TSG101 blk: -8.6%; hERG WT inh: -221.4*; KCNH2 3.1 inh: -179.5*; Glioma ERSR ind: 1.1%; TRPML1 inh: 90.9

How did CCN(CC)S(=O)(=O)c1cccc(C(=O)Nc2cc(C)cc(C)c2)c1 do in these assays?
TRPML1 ag: 0.5; PTAP TSG101 blk: -2.1%; hERG WT inh: 6.6; KCNH2 3.1 inh: -0.7; Glioma ERSR ind: 6.1%; TRPML1 inh: 12.4

What do the screens show for `O=C(CCCc1c[nH]c2ccccc12)NCCc1c[nH]c2ccccc12`?
TRPML1 ag: 0.4; PTAP TSG101 blk: -7.3%; hERG WT inh: 0.0; KCNH2 3.1 inh: -1.4; Glioma ERSR ind: -3.8%; TRPML1 inh: -19.7

Results for COc1cc2nc(CCNCc3ccccc3)nc(NC3CCN(C)CC3)c2cc1OC ?
TRPML1 ag: -0.4

Results for CCOC(=O)c1ccc(NC(=O)CSc2nnc(-c3cccs3)n2CC)cc1 ?
TRPML1 ag: 0.6; PTAP TSG101 blk: -5.8%; hERG WT inh: 2.1; KCNH2 3.1 inh: -92.5*; Glioma ERSR ind: -6.9%; TRPML1 inh: -8.9

How did Cn1c(Cl)c(/C=N/OC(=O)c2cccc(Cl)c2)c2ccccc21 do in these assays?
TRPML1 ag: -0.2; PTAP TSG101 blk: 0.9%; hERG WT inh: 5.1; KCNH2 3.1 inh: -20.8; Glioma ERSR ind: -2.7%; TRPML1 inh: 1.9

What do the screens show for `Cc1ccc(OCC(=O)Nc2ccccc2N2CCCC2)c(C)c1`?
TRPML1 ag: -0.4; PTAP TSG101 blk: -1.9%; hERG WT inh: active; KCNH2 3.1 inh: -10.9; Glioma ERSR ind: -0.4%; TRPML1 inh: 9.8

Results for O=[N+]([O-])c1cc(CN2CCCC2)ccc1Sc1ccc(Cl)cc1 ?
TRPML1 ag: -0.7; PTAP TSG101 blk: -0.3%; hERG WT inh: 25.5; KCNH2 3.1 inh: -92.1*; Glioma ERSR ind: -5.2%; TRPML1 inh: 31.5

What do the screens show for `CN(C)CCCN(C(=O)CCc1ccccc1)c1nc2c(F)cccc2s1`?
TRPML1 ag: 2.2; PTAP TSG101 blk: -6.1%; hERG WT inh: -30.6; KCNH2 3.1 inh: -70.7*; Glioma ERSR ind: -6.5%; TRPML1 inh: -1.6

How did CCCNc1nc(OCC(F)(F)F)nc(OCC(F)(F)F)n1 do in these assays?
TRPML1 ag: 1.3; PTAP TSG101 blk: -1.3%; hERG WT inh: 0.6; KCNH2 3.1 inh: -6.3; Glioma ERSR ind: -3.8%; TRPML1 inh: 9.7

What do the screens show for `O=S(=O)(Nc1cccc2c1CCCC2)c1ccc(Cl)cc1`?
TRPML1 ag: 3.8; PTAP TSG101 blk: 0.1%; hERG WT inh: -5.6; KCNH2 3.1 inh: -70.8*; Glioma ERSR ind: 0.5%; TRPML1 inh: 25.1

Results for CSc1ccc(OC2CCN(Cc3ccccc3)CC2)cc1 ?
TRPML1 ag: 1.7; PTAP TSG101 blk: -4.2%; hERG WT inh: inconclusive; KCNH2 3.1 inh: -89.2*; Glioma ERSR ind: 5.9%; TRPML1 inh: -8.5

How did CCN(CCO)C(=O)c1cnn(-c2ncc3c(n2)-c2ccccc2CCC3)c1C1CC1 do in these assays?
Glioma ERSR ind: 6.6%

What do the screens show for `COc1cc(-c2c(OC)cccc2OC)cc2c1OCCN(Cc1cn[nH]c1-c1ccc(Cl)cc1)C2`?
Glioma ERSR ind: 3.8%

Results for C=C[C@@H]1c2cc(C)ccc2N(S(=O)(=O)c2ccc(C)cc2)[C@H](c2ccc(C(C)(F)F)cc2)C1(C#N)C#N ?
TRPML1 ag: 50.6*; Glioma ERSR ind: -1.0%

What do the screens show for `CCN1CCN(c2ccc(S(=O)(=O)N3CCCCC3)cc2NC(=O)COc2cc(C)ccc2Cl)CC1`?
TRPML1 ag: -0.4; PTAP TSG101 blk: -1.5%; hERG WT inh: 3.6; KCNH2 3.1 inh: -82.6*; Glioma ERSR ind: 1.8%; TRPML1 inh: 24.0

How did O=C(Nc1c(C(=O)N2CCN(c3ccccn3)CC2)oc2ccccc12)c1ccc([N+](=O)[O-])cc1 do in these assays?
TRPML1 ag: -0.2; PTAP TSG101 blk: -1.8%; hERG WT inh: inconclusive; KCNH2 3.1 inh: -104.8*; Glioma ERSR ind: 3.4%; TRPML1 inh: 12.8

Results for COC(=O)c1sc(S(=O)(=O)N2CCC(C)CC2)c(C(=O)OC)c1C ?
TRPML1 ag: -0.5; PTAP TSG101 blk: -7.2%; hERG WT inh: -3.2; KCNH2 3.1 inh: 0.9; Glioma ERSR ind: -3.5%; TRPML1 inh: -1.2

Results for COCCN1CCN(C(=O)c2cnn(-c3nccc(-c4cc5ccccc5o4)n3)c2C2CC2)CC1 ?
Glioma ERSR ind: -3.2%

What do the screens show for `O=C(CCN1CCN(Cc2ccccc2)CC1)Nc1ccc(OCc2ccccc2)cc1`?
TRPML1 ag: -0.3; PTAP TSG101 blk: -0.6%; hERG WT inh: -38.9; KCNH2 3.1 inh: -95.0*; Glioma ERSR ind: -3.6%; TRPML1 inh: inconclusive
